# Screens (PubChem)
# Most compounds without a hit are left out; they make up all but 9.3% or so of the library.
# HCV inh: blocks hepatitis C virus; Huh7.5.1 HCVcc-Cre infection, luciferase reporter, 44 h; actives 3.4% (n = 340,000); Potency, µM (titrated, usually from 41.8 µM), for the others: at the top dose activity change, negative = inhibition, hits mostly inhibitors; AID 651820; further: potency means the concentration at half of the fitted maximal effect
#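 Whole-lifecycle infectious HCVcc-Cre system; cells 1,000/well, compound then virus (~0.5 moi) added 4 h after plating, 44 h culture. Luciferase read 15 sec following 15 min substrate incubation, room temp.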
# HCMV inh: blocks human cytomegalovirus replication. HFF cells, HCMV-luciferase reporter, 72 h; active compounds read low. activity change, negative = inhibition, % at 57.5 µM. actives 4.5% (n = 410,000). AID 1259415; in the data active means activity change below about -60%; inconclusive means no clear call, values can overlap the other calls; inactive means above about -39%
#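 Two compound doses tested in HFFs infected with HCMV-luciferase, MOI 1 PFU/cell, 72 h at 37C. Lysate luminescence read with OneGlo; data normalized against buffer-only and 10uM Salinomycin inhibitor controls.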
# VACV mCherry inh: vaccinia inhibition (mCherry reporter). Vaccinia virus mCherry reporter infection, fluorescence. actives 0.63% (n = 310,000). AID 720579. Potency, µM (top dose mostly 36.5 µM), without a hit: at the top dose activity change, negative = inhibition, actives largely listed as inhibitors; calls by dose curve; tested in A549 cells; further: potency means the concentration at half of the fitted maximal effect; nearly all actives have a fitted effect of over 35% in size
# Sm TGR inh: S. mansoni TGR enzyme inhibition; purified TGR, DTNB reduction, TNB absorbance 405 nm; AID 485364; actives 3% (n = 360,000); Potency, µM (series often up to 114 µM), for inactives: at the highest dose activity change, negative = inhibition, actives largely listed as inhibitors; Q962Y6; further: potency means the concentration at half of the fitted maximal effect; nearly all actives have a fitted effect of over 60% in size
#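 First, TGR (20 nM dispensed) and NADPH were mixed with compound. Second, a 15 min room-temperature incubation followed. Third, further NADPH and then DTNB were added to start the reaction. Finally, TNB absorbance was monitored kinetically.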
# VACV Venus inh: inhibitors of vaccinia virus (Venus reporter); Potency, µM (highest dose often 36.5 µM), for the others: at the highest dose activity change, negative = inhibition, most hits filed as inhibitors; AID 720580; actives 0.46% (n = 330,000); Vaccinia virus Venus reporter expression, fluorescence; calls by dose curve; tested in A549 cells; further: potency means the concentration at half of the fitted maximal effect; nearly all actives have a fitted effect of over 30% in size
# FMDV antiviral: antivirals against foot and mouth disease virus. FMDV antiviral cell-based qHTS. Potency, µM (series often up to 57.9 µM), without a hit: at the highest dose activity change, negative = inhibition, hits mostly inhibitors. actives 1.2% (n = 410,000); calls by dose curve; tested in HEK293T cells; further: read-out not given here; potency means the concentration at half of the fitted maximal effect; nearly all actives have a fitted effect of over 45% in size
# * = called active by the depositor; i = inactive; u = inconclusive; x = not tested or not shown; ! = not active in a repeat; [ ] = dose if it differs, or a comment. Unless noted, the call rests on the fitted dose curve; in most records, active means well fitted curve in the direction sought with a large enough effect; inconclusive means small, poorly fitted or top-dose-only effect, or another doubt; inactive means no such curve, though single readings can be large; an effect the other way counts as inactive or inconclusive. On the % scale 0 is the no-effect control and ±100 the full control effect.
SMILES,HCV inh,HCMV inh,VACV mCherry inh,Sm TGR inh,VACV Venus inh,FMDV antiviral
Cc1ccc(-n2nc3c(=O)n(CCCC(=O)NCC(C)c4ccccc4)nc(C)c3c2C)cc1 (configuration not stated),22µM*,-12,x,11%,x,u
O=C(Nc1cccc(C(F)(F)F)c1)c1ccc(-c2ccc(F)c(F)c2)c2ccoc12,x,-76*,u,x,u,-19%
Cc1c(C(=O)NCc2ccc3c(c2)OCO3)oc2ccc(S(=O)(=O)N3CCCCC3)cc12,u,u,x,9%,x,u
CCOc1ccccc1C(=O)Nc1ccc(S(=O)(=O)N2CCN(C)CC2)cc1,-24%,-15,x,-10%,x,-8%
COc1ccc(S(=O)(=O)N2CCCCCC2)cc1C(=O)OCc1c(C)noc1C,-19%,68,-1%,1%,-17%,9%
C=CCOc1ccc(C2NC(=O)c3ccccc3O2)cc1OC (configuration not stated),x,-11,-24%,x,-13%,-11%
O=C(NCc1ccco1)c1ccc(S(=O)(=O)N2CCCc3ccccc32)cc1,16%,-10,i,-28%,-19%,-28%
CCOC(=O)c1ccc2nc3c(cc2c1)CCS3,-13%,3,x,-21%,x,49%
CC(=O)N1CCN(c2c(F)c(F)c(C(F)(F)F)c(F)c2F)CC1,-11%,-61*,-23%,18%[57.1 µM],-25%,u
Cc1ccc(OCC(=O)Nc2oc(-c3ccccc3)c(-c3ccccc3)c2C#N)cc1,u,25,-20%,x,-18%,u
CCn1c(SCC(=O)c2[nH]c(C)c(C(C)=O)c2C)nnc1-c1ccccc1,5.6µM*,-37,u,1%,u,25µM*
COC(=O)c1ccc(CS(=O)(=O)c2ccc(F)cc2)o1,6%,-19,x,22µM*,x,-2%
CCC(C)Oc1ccc(/C=C/c2[nH]c(=O)[nH]c(=O)c2[N+](=O)[O-])cc1OC (configuration not stated),24%,u,i,-21%,-4%,32µM*
O=C(c1nc2ccccn2c1CN1CCN(c2ccccc2O)CC1)N1CCCC1,23%,-3,-13%,0%,-23%,-11%
Cc1nnc(NC(=O)c2cc(-c3ccco3)nc3ccccc23)s1,11%,-5,x,7.9µM*,x,x
Cc1cccc(Oc2ccc(NC(=O)c3ccccc3C(=O)O)cc2)c1,-16%,3,u,-1%,-8%,13%
CCN(CC)CCn1c(=N)n(CC(O)COc2ccccc2C)c2ccccc21 (configuration not stated),x,-99*,u,-3%,u,0%
Cc1ccc(S(=O)(=O)NCCc2cc3ccc(C)c(C)c3[nH]c2=O)cc1,-8%,-2,-13%,12%,-5%,-1%
O=C(COC(=O)c1cc(F)cc(F)c1)NCCCc1ccccc1,7%,0,x,1%,x,-16%
CCN(C(=O)CCS(=O)(=O)c1ccc2c(c1)oc(=O)n2C)c1ccc(OC)cc1,20%,-64*!,-22%,u,-10%,-7%
CCN(C(=O)COC(=O)/C=C/c1cnc2ccccc2n1)c1ccccc1,8%,-89*,x,-13%,x,-26%
Cc1nnc(NC(=O)c2nc(S(=O)(=O)Cc3ccccc3)ncc2Cl)s1,10µM*,-110*,8%,22µM*,-1%,5.6µM*
O=C(CCc1nnc(C2CCCCC2)o1)N1CCN(c2ccccc2F)CC1,25%,57,x,-28%,x,6%
Cc1ccc(-n2nnnc2-c2cnc(-c3cccnc3)nc2C(F)(F)F)cc1,10µM*,u,x,-18%,x,22µM*
Cc1ccc(N/C(N)=N/c2nc(C)cc(C)n2)cc1,10%,-4,-2%,0%,-21%,0%
SMILES,HCV inh,HCMV inh,VACV mCherry inh,Sm TGR inh,VACV Venus inh,FMDV antiviral
CC(C)(C)C1CCC(=NNC(=S)NCc2ccccc2)CC1 (configuration not stated),4%,-62*,u,-15%,-5%,-23%
C[C@@H]1CN([C@@H](C)CO)S(=O)(=O)c2ccc(C#CC3CCCCC3)cc2O[C@@H]1CN(C)Cc1cccnc1,x,-22,u,x,10µM*,-14%
CCCN1C(=O)C(O)(CC(=O)c2ccc(CC)cc2)c2ccccc21 (configuration not stated),x,-12,-10%,8%,-11%,-8%
Cc1nnc(-c2ccc(N3CCOCC3)c([N+](=O)[O-])c2)o1,-7%,x,x,-5%,x,19%
Cc1noc(C)c1C(=O)NCc1ccccc1Br,15%,-7,i,-23%,-9%,-10%
O=C(NC1CC2CCCC(C1)N2Cc1ccccc1)C1CCCCC1 (configuration not stated),8%,3,x,x,x,-14%
CCN1C(=O)[C@H]2[C@H]3CN=C(SC)N3[C@@](Cc3ccccc3)(C(=O)OC)[C@H]2C1=O,0.56µM*,-1,i,x,9%,-7%
Cc1ccc(NC(=O)Cn2c(=O)n(CCCCC(=O)NCc3ccccc3Cl)c(=O)c3ccccc32)cc1,x,0,-19%,8%,-9%,-23%
O=C1CC(Sc2ncccn2)C(=O)N1c1ccccc1C(F)(F)F (configuration not stated),6%,-4,-14%,40µM*,0%,-7%
Cc1cc(C(=O)N/N=C/c2cc(Br)cc([N+](=O)[O-])c2O)c2ccccc2n1,12%,-38,-16%,-19%,-23%,-23%
CC(C)C[C@@H](CN1CCCC1CN1C(=S)NC[C@@H]1Cc1ccccc1)N1C[C@H](Cc2ccc(O)cc2)N(CC2CCCCC2)C1=S (some centres not stated),x,-73*,8%,x,-8%,-24%
Cc1ccc(NC(=O)CNc2ccc(Cl)c(Cl)c2)cc1S(=O)(=O)N(C)C,6.3µM*,-72*,u,4%,u,u
Cc1ccccc1C(=O)Nc1c(C(=O)N(CCN(C)C)Cc2ccco2)oc2ccccc12,u,-30,x,-28%,x,-3%
COc1ccc(/C(C)=N/NC(=O)CN(c2ccc(OC)cc2)S(=O)(=O)c2ccccc2)cc1,16%,-2,x,-9%,x,-11%
CCOC(=O)c1c(NC(=O)CN2CCCCC2)sc(CN(C)C)c1-c1ccccc1,22µM*,-26,i,7%,-16%,-19%
CCOc1ccccc1NC(=O)C1CCN(S(C)(=O)=O)CC1,2%,-37,x,-6%,x,-6%
O=C1C(NS(=O)(=O)c2ccc(Br)cc2)=C(N2CCCCC2)C(=O)c2ccccc21,u,6,x,-18%,x,-8%
CCC(=O)Nc1cccc(C(=O)/C=C/c2ccccc2)c1,-26%,-104*,x,u,-19%,18µM*
CCOC(=O)C(C)Oc1ccc(C2NC(=O)NC(C)=C2C(=O)Nc2ccccc2C)cc1 (configuration not stated),22%,-38,-11%,0%,-3%,x
